# Experimental data published in PubChem BioAssay.
# Calls of active or inactive are those of the source. Unless noted, how the calls were made is not given here.
# Experiments:
# [1] = tested on: Wnt5a (protein binding on small-molecule microarray); experiment: small molecules binding Wnt5a protein – biophysical, small-molecule microarray, 635/667 nm fluorescence, primary screen (AID 1142); conditions: 635 nm fluorescence, higher = more signal;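 further: fluorescence read at 667 nm with signal to noise per printed feature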
# [2] = ATP-based viability of Huh7 replicon cells – cell-based, CellTiter-Glo luminescence, basal, 48 h, cytotoxicity control for HCV replication inhibitor project, primary screen (AID 1143); conditions: higher = more signal, called active from +8 up or from −8 down;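 further: Huh7 hepatoma cells carrying a hepatitis C replication reporter with no stimulus; test concentration not given here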
# [3] = Pseudomonas biofilm growth suppression – PAO1 strain, BacTiter-Glo luminescence, LB-PBS, primary screen (AID 1144); conditions: P. aeruginosa PAO1 biofilm, 12 h, higher = more signal
# [4] = basal CRE-LacZ reporter activity in PC12 – cell-based, unstimulated, primary screen (AID 1145); conditions: no forskolin, luminescence, 4.5 h, higher = more signal, called active from +8 up or from −8 down
# [5] = forskolin-driven CRE-LacZ activity in PC12 – cell-based, CRE-LacZ reporter, forskolin-stimulated, primary screen (AID 1146); conditions: luminescence, 4.5 h, higher = more signal, called active from +8 up or from −8 down;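 further: PC12 cells with 6xCRE LacZ reporter stimulated by forskolin 10 µM; beta-galactosidase reporter signal reflecting CREB driven transcription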
# [6] = biological target: Streptavidin (Streptomyces avidinii) (UniProt P22629); experiment: compounds binding control protein streptavidin – biophysical, small-molecule microarray, 635/667 nm fluorescence, artefact control for SMM compound annotation, primary screen (AID 1147); conditions: higher = more signal;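 further: signal reflects streptavidin binding to arrayed compounds as a control protein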
# [7] = probe aInhba binding on compound microarray – biochemical, small-molecule microarray, 635/667 nm fluorescence, primary screen (AID 1148); conditions: higher = more signal;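 further: score merges 667nm spot fluorescence with signal-to-noise for antibody binding to printed compounds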
# [8] = biological target: Torsin-1A (Homo sapiens) (UniProt O14656); experiment: TOR1A wild-type binding on microarray – cell lysate, small-molecule microarray, lysate, 635/667 nm, primary screen (AID 1149); conditions: COS7 hTOR1A-WT lysate, 635 nm fluorescence, higher = more signal
# [9] = biological target: Torsin-1A (Homo sapiens) (UniProt O14656); experiment: torsin A mutant lysate binding on microarrays – cell lysate, small-molecule microarray, COS7 lysate, 635/667 nm fluorescence, primary screen (AID 1150); conditions: COS7 hTOR1A mutant lysate, 635 nm fluorescence, higher = more signal;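 further: score pools 667 nm emission and signal to noise measuring lysate protein binding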
# [10] = tested on: Sonic hedgehog protein (Shh); experiment: Sonic hedgehog microarray binding compounds – biochemical, small-molecule microarray, 635/667 nm fluorescence, primary screen (AID 1151); conditions: 635 nm fluorescence, higher = more signal;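 further: Shh protein binding to compounds spotted on small-molecule microarray slides; score combines spot fluorescence intensity with signal-to-noise across triplicate slides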
# [11] = optical density shifts of acrAB sulA E. coli – strain DRC41, OD650, 48 h, E. coli filamentation inducer project, primary screen (AID 1152); conditions: higher = more signal, called active from +8 up or from −8 down;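 further: E. coli MC1000 strain DRC41 lacking acrAB efflux pump and sulA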
# [12] = probe aLefty1 binding on compound microarray – biochemical, small-molecule microarray, 635/667 nm fluorescence, primary screen (AID 1153); conditions: higher = more signal;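 further: score merges spot fluorescence with signal-to-noise ratio from the scanned slide images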
# [13] = plasmodial surface anion channel blockers, osmotic lysis – cell-based, P. falciparum Indochina, OD700, 1 h, primary screen (AID 1154); conditions: P. falciparum Indochina infected RBC osmotic lysis, higher = more signal, called active from +8 up or from −8 down
# [14] = plasmodial surface anion channel blockers, osmotic lysis – cell-based, P. falciparum Indochina, OD700, 2 h, primary screen (AID 1155);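 further: lysis reports solute entry through the parasite surface anion channel PSAC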; conditions: P. falciparum Indochina infected erythrocytes, higher = more signal, called active from +8 up or from −8 down
# [15] = changes in parasitized red cell lysis, either direction – P. falciparum Indochina, OD700, 3 h, PSAC antagonist project, primary screen (AID 1156); conditions: P. falciparum-infected erythrocytes, osmotic lysis, higher = more signal, called active from +8 up or from −8 down
# [16] = plasmodial surface anion channel blockers, osmotic lysis – cell-based, P. falciparum Indochina, OD700, 18 h, primary screen (AID 1157); conditions: P. falciparum Indochina infected erythrocytes, osmotic lysis OD700, 18 h; higher = more signal, called active from +8 up or from −8 down
# [17] = S6 kinase pathway phospho-S6 level changes – cell-based, A549, cytoblot, luminescence, serum-stimulated, primary screen (AID 1158); conditions: 5 h, higher = more signal;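 further: serum-stimulated A549 lung adenocarcinoma cells; signal is phosphorylated S6 detected by cytoblot immunostaining with HRP secondary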
# [18] = biological target: NADPH oxidase 2 (Homo sapiens) (UniProt P04839); experiment: compounds shifting NOX2 Amplex Red fluorescence – cell-based, HEK293-NOX2, PMA-stimulated, NOX inhibitor project, primary screen (AID 1159); conditions: 45 min, higher = more signal, called active from +8 up or from −8 down; further: test concentration not given here
# [19] = biological target: NADPH oxidase 4 (Homo sapiens) (UniProt Q9NPH5); experiment: compounds shifting NOX4 Amplex Red fluorescence – cell-based, HEK293-NOX4, tetracycline-induced, NOX inhibitor project, primary screen (AID 1160); conditions: HEK293-NOX4, Amplex Red H2O2 fluorescence, 45 min; higher = more signal, called active from +8 up or from −8 down
# [20] = biological target: NADPH oxidase 5 (Homo sapiens) (UniProt Q96PH1); experiment: compounds shifting NOX5 Amplex Red fluorescence – cell-based, HEK293-NOX5, NOX inhibitor project, primary screen (AID 1161); conditions: HEK293-NOX5, ionomycin, 45 min, higher = more signal
# Chain of NADPH oxidase 5 (Homo sapiens) (Q96PH1 whole entry, looked up): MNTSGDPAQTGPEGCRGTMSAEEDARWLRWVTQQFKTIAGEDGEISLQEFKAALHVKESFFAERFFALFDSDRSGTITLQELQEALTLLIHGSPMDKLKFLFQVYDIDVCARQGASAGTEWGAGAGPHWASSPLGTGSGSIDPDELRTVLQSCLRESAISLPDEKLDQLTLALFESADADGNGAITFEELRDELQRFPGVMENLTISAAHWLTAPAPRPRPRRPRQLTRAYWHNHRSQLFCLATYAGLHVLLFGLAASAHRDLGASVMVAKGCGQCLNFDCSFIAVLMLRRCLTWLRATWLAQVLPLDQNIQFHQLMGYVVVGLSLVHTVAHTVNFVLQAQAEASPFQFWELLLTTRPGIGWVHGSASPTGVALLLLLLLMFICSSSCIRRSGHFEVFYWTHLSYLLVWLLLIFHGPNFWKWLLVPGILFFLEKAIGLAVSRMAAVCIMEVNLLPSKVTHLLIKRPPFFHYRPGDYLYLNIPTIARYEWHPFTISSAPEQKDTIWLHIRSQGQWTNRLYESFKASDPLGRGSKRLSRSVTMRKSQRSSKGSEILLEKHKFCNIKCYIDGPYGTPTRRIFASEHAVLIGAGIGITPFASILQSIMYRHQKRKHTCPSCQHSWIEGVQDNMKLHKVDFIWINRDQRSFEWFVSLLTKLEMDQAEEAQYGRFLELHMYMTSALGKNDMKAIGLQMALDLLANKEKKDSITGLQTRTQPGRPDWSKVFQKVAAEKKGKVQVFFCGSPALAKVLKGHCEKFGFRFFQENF
# Chain of NADPH oxidase 2 (Homo sapiens) (P04839 whole entry, looked up): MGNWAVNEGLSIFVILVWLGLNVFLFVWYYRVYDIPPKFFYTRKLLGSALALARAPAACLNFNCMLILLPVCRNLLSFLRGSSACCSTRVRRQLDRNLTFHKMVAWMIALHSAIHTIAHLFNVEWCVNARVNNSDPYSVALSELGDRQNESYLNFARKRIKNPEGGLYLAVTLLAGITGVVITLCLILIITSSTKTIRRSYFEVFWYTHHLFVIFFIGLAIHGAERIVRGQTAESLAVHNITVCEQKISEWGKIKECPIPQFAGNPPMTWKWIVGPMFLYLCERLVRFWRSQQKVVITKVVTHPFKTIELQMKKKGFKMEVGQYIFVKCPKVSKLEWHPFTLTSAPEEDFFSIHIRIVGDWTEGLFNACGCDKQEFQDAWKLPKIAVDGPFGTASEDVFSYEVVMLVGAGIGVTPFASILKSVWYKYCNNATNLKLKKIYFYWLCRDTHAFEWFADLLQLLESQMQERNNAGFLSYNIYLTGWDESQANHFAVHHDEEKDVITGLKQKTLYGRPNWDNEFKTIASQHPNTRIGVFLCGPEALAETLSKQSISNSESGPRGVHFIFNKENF
# Chain of NADPH oxidase 4 (Homo sapiens) (Q9NPH5 whole entry, looked up): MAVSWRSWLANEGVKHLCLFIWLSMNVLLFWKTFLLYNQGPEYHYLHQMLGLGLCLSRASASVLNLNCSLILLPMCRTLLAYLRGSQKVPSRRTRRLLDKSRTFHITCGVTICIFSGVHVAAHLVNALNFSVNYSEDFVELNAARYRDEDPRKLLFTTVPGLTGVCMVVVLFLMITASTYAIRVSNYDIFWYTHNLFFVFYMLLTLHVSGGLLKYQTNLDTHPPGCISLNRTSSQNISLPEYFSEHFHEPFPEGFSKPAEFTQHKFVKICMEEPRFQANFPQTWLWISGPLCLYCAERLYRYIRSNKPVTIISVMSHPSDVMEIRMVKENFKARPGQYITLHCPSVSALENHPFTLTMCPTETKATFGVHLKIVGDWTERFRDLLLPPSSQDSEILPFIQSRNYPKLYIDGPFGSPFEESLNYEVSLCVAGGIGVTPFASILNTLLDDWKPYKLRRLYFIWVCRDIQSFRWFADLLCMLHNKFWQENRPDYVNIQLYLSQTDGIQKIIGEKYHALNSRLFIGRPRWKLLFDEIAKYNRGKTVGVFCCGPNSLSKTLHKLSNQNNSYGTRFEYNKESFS
# Chain of Streptavidin (Streptomyces avidinii) (P22629 whole entry, looked up): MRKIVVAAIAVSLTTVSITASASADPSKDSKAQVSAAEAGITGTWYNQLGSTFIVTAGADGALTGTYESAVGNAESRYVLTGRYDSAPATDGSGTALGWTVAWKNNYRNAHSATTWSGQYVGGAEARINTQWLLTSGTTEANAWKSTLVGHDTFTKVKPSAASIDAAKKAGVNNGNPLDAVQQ
# Chain of Torsin-1A (Homo sapiens) (O14656 whole entry, looked up): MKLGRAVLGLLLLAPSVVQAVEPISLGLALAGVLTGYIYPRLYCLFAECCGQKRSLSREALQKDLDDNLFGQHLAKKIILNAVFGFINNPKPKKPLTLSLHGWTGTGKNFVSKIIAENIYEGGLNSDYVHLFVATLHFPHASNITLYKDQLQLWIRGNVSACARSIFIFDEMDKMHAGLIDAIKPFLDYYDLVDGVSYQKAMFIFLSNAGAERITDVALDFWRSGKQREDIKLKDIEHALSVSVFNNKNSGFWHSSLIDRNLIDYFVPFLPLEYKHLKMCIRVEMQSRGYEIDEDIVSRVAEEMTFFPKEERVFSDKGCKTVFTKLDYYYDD
smiles,measurement,setting,value
Cc1ccc(F)cc1S(=O)(=O)N[C@@H]1CCN(Cc2ccc(OC(C)C)cc2)C1,composite z-score,[1],-0.0943
same,z-score,[2],-3.86 (inactive)
same,z-score,[3],0.816 (inactive)
same,z-score,[4],1.76 (inactive)
same,z-score,[5],0.524 (inactive)
same,composite z-score,[6],-0.293
same,composite z-score,[7],-0.341
same,composite z-score,[8],0.277
same,composite z-score,[9],0.719
same,composite z-score,[10],-0.0003
same,z-score,[11],-19.2 (active)
same,composite z-score,[12],-0.186
same,z-score,[13],2.14 (inactive)
same,z-score,[14],0.45 (inactive)
same,z-score,[15],-0.11 (inactive)
same,z-score,[16],0.673 (inactive)
same,z-score,[17],-0.157
same,z-score,[18],-0.681 (inactive)
same,z-score,[19],-0.987 (inactive)
same,z-score,[20],-1.62
CC(C)CCC[C@@H](C)[C@H]1CC[C@@]2(C)C3=C(CC[C@]12C)[C@@]1(C)CC[C@H](OC(=O)c2ccc(Br)cc2)C(C)(C)C1CC3 (stereo not given in full),composite z-score,[1],0.119
same,z-score,[2],-1.17 (inactive)
same,z-score,[3],-0.784 (inactive)
same,z-score,[4],0.21 (inactive)
same,z-score,[5],0.168 (inactive)
same,composite z-score,[6],0.0916
same,composite z-score,[7],0.054
same,composite z-score,[8],0.276
same,composite z-score,[9],0.409
same,composite z-score,[10],0.384
same,z-score,[11],3.37 (inactive)
same,composite z-score,[12],-0.0559
same,z-score,[13],-0.571 (inactive)
same,z-score,[14],-0.957 (inactive)
same,z-score,[15],-0.149 (inactive)
same,z-score,[16],-2.39 (inactive)
same,z-score,[17],1.62
same,z-score,[18],-1.07 (inactive)
same,z-score,[19],0.175 (inactive)
same,z-score,[20],0.929
[N-]=[N+]=Nc1ccccc1[C@H]1OC(c2ccc(OCCCO)cc2)=N[C@@]1(CCS(=O)(=O)c1ccccc1)C(=O)N1CCCCC1,composite z-score,[1],0.375
same,z-score,[2],-4.28 (inactive)
same,z-score,[3],-1.21 (inactive)
same,z-score,[4],0.47 (inactive)
same,z-score,[5],-0.993 (inactive)
same,composite z-score,[6],1.89
same,composite z-score,[7],0.153
same,composite z-score,[8],0.456
same,composite z-score,[9],1.01
same,composite z-score,[10],-0.678
same,z-score,[11],-0.311 (inactive)
same,composite z-score,[12],0.495
same,z-score,[13],29.8 (active)
same,z-score,[14],23.1 (active)
same,z-score,[15],3.29 (inactive)
same,z-score,[16],3.04 (inactive)
same,z-score,[17],1.04
same,z-score,[18],-1.34 (inactive)
same,z-score,[19],0.303 (inactive)
same,z-score,[20],-0.265
O=c1cccc(-c2ccc(C(F)(F)F)cc2)o1,composite z-score,[1],-0.281
same,z-score,[2],0.421 (inactive)
same,z-score,[3],0.634 (inactive)
same,z-score,[4],-0.275 (inactive)
same,z-score,[5],-0.145 (inactive)
same,composite z-score,[6],-0.43
same,composite z-score,[7],-0.0963
same,composite z-score,[8],-0.848
same,composite z-score,[9],-0.476
same,composite z-score,[10],-0.559
same,z-score,[11],-1.06 (inactive)
same,composite z-score,[12],-0.103
same,z-score,[13],20.1 (active)
same,z-score,[14],3.36 (inactive)
same,z-score,[15],-1.13 (inactive)
same,z-score,[16],1.1 (inactive)
same,z-score,[17],-0.564
same,z-score,[18],0.584 (inactive)
same,z-score,[19],-2.27 (inactive)
same,z-score,[20],-0.246
COC(=O)C[C@H]1O[C@]2(C(=O)N(C)c3ccccc32)[C@@H](C)[C@@H]1[Si](C)(C)c1ccc(C)cc1,composite z-score,[1],0.139
same,z-score,[2],-3.88 (inactive)
same,z-score,[3],0.92 (inactive)
same,z-score,[4],1.31 (inactive)
same,z-score,[5],-0.73 (inactive)
same,composite z-score,[6],0.0785
same,composite z-score,[7],-0.0403
same,composite z-score,[8],0.559
same,composite z-score,[9],0.346
same,composite z-score,[10],0.763
same,z-score,[11],1.6 (inactive)
same,composite z-score,[12],-0.0789
same,z-score,[13],2.58 (inactive)
same,z-score,[14],0.894 (inactive)
same,z-score,[15],0.0094 (inactive)
same,z-score,[16],0.426 (inactive)
same,z-score,[17],0.559
same,z-score,[18],0.626 (inactive)
same,z-score,[19],0.00059 (inactive)
same,z-score,[20],-1.59
CC=CC(O)C1C=CC2C(=O)N(c3ccccc3)C(=O)C2N1Nc1ccccc1 (stereo not given),composite z-score,[1],0.859
same,z-score,[2],0.973 (inactive)
same,z-score,[3],-1.33 (inactive)
same,z-score,[4],0.0501 (inactive)
same,z-score,[5],-0.741 (inactive)
same,composite z-score,[6],1
same,composite z-score,[7],0.337
same,composite z-score,[8],0.358
same,composite z-score,[9],0.285
same,composite z-score,[10],0.0322
same,z-score,[11],0.509 (inactive)
same,composite z-score,[12],0.135
same,z-score,[13],5.52 (inactive)
same,z-score,[14],1.17 (inactive)
same,z-score,[15],0.419 (inactive)
same,z-score,[16],1.17 (inactive)
same,z-score,[17],-0.959
same,z-score,[18],0.209 (inactive)
same,z-score,[19],-4.28 (inactive)
same,z-score,[20],-2.42
NC(=O)N1C(=O)C2C(C1=O)C1C=C(c3ccc(CO)cc3)C2C(C2CC2)N1Cc1sc2ccccc2c1Cl (stereo not given),composite z-score,[1],0.323
same,z-score,[2],-3.73 (inactive)
same,z-score,[3],0.447 (inactive)
same,z-score,[4],4.42 (inactive)
same,z-score,[5],-1.63 (inactive)
same,composite z-score,[6],1.43
same,composite z-score,[7],-0.0313
same,composite z-score,[8],1.19
same,composite z-score,[9],0.83
same,composite z-score,[10],1.38
same,z-score,[11],0.421 (inactive)
same,composite z-score,[12],0.317
same,z-score,[13],17.8 (active)
same,z-score,[14],3.88 (inactive)
same,z-score,[15],0.777 (inactive)
same,z-score,[16],1.39 (inactive)
same,z-score,[17],-0.436
same,z-score,[18],2.51 (inactive)
same,z-score,[19],-0.148 (inactive)
same,z-score,[20],-0.568
COCCOC(=O)N1C(=O)[C@@]2(c3ccccc31)[C@H](c1ccc(OCCO)cc1)N1[C@H](c3ccccc3)[C@H](c3ccccc3)OC(=O)[C@H]1[C@@H]2C(=O)Nc1nc2ccccc2s1,composite z-score,[1],0.528
same,z-score,[2],-1.49 (inactive)
same,z-score,[3],-0.58 (inactive)
same,z-score,[4],0.505 (inactive)
same,z-score,[5],11.9 (active)
same,composite z-score,[6],0.962
same,composite z-score,[7],0.239
same,composite z-score,[8],0.73
same,composite z-score,[9],0.558
same,composite z-score,[10],1.1
same,z-score,[11],0.269 (inactive)
same,composite z-score,[12],0.071
same,z-score,[13],4.55 (inactive)
same,z-score,[14],2.02 (inactive)
same,z-score,[15],-0.214 (inactive)
same,z-score,[16],1.74 (inactive)
same,z-score,[17],-0.381
same,z-score,[18],1.13 (inactive)
same,z-score,[19],1.17 (inactive)
same,z-score,[20],1.28
